Rac1 wt modul – human Rac1 wildtype GTP binding, inhibitors and activators; P63000; GST-Rac1 beads, fluorescent GTP binding, flow cytometry; actives lie on both sides; 0 = cold GTP competed, 100 = untreated; GTP binding activity (% of control), % at 10 µM; hit rate 0.27% among 190,000; AID 757;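 active = GTP binding activity at least 20 points away from the 100% control level, either lower or higher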
HRas wt GTP bind – changes GTP binding to wildtype human HRas. P01112. hit rate 0.14% among 190,000. GST-Ras wt beads, Bodipy-FL-GTP binding, flow cytometry; actives lie on both sides. GTP binding activity, % at 10 µM;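 active = GTP binding activity at least 20% away from the 100% baseline, either lowered as inhibitor or raised as activator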
Target sequence (P01112 whole entry, looked up): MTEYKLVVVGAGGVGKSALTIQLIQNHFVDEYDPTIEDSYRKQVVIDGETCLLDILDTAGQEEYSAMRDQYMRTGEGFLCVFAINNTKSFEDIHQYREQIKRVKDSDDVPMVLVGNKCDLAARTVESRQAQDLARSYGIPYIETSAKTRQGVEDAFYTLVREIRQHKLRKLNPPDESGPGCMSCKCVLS
Rac1 act GTP bind – human Rac1 activated mutant GTP binding change; percent activity (GTP binding), % at 10 µM; hit rate 0.11% among 190,000; GST-Rac1 activated beads, fluorescent GTP binding, flow cytometry; actives lie on both sides; 100% means binding = to untreated wells;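 active = GTP binding at least 20 percentage points away from the 100% baseline, in either direction, so actives lie on both sides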
Cdc42 wt – changes GTP binding to wildtype human Cdc42 | GST-Cdc42 beads, Bodipy-GTP binding, flow cytometry; actives lie on both sides | percent activity (GTP binding), % at 10 µM | hit rate 0.2% among 190,000;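 active = percent activity GTP binding at least 20 points away from the 100% baseline, either down as inhibitor or up as activator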;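 note: median bead fluorescence of bound Bodipy-FL-GTP at 100 nM; below 100% means less GTP binding so inhibitor and above means activator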
Target sequence (P60953 whole entry, looked up): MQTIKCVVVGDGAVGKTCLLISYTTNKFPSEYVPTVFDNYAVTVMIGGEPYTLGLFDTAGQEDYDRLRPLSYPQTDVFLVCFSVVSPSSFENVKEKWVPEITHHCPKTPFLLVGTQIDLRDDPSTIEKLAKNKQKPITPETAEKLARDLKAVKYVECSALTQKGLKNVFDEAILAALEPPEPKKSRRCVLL
Rab7 wt GTP bind – modulators of GTP binding to dog Rab7 wildtype GTPase. GST-Rab7 beads, fluorescent GTP binding, flow cytometry; actives lie on both sides; untreated = 100%, excess cold GTP = 0%. GTP binding activity (percent of control), % at 10 µM. hit rate 0.055% among 190,000. AID 758;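 active = fluorescent GTP binding to Rab7 beads changed by at least 20 points from the 100% baseline, either direction, mostly lower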;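 note: median green fluorescence of bound Bodipy-FL-GTP per Rab7 bead population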
Rab2 wt GTP – changes GTP binding to wildtype dog Rab2A, up or down. GST-Rab2 wt beads, Bodipy-GTP binding, flow cytometry. GTP binding activity, % at 10 µM. hit rate 0.19% among 190,000;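 active = GTP binding activity at least 20 points away from 100%, either lowered or raised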
Numbers stand for hits; 0 = inactive; [ ] = dose if it differs, or a comment. Only some compounds are listed: those with a hit (about 0.37% of all), similar ones and a draw of the others.

SMILES	Rac1 wt modul	HRas wt GTP bind	Rac1 act GTP bind	Cdc42 wt	Rab7 wt GTP bind	Rab2 wt GTP
Cc1ccc(NC(=O)CCn2nnc3ccccc32)cc1	0	0	0	0	0	0
COc1ccc(CNC(=O)c2nnn(-c3cccc(C(F)(F)F)c3)c2N)cc1	0	0	0	0	0	0
CC1(C)Cc2c(sc3c2C2=NCCN2C=N3)CS1	123[activator]	0	0	0	0	0
NC(=O)c1c(NC(=O)c2ccncc2)sc2c1CCCC2	0	0	0	0	0	0
CCOC(=O)c1cnc(SCc2ccc(C)cc2)nc1N	120.0[activator]	0	0	0	0	0
N#CC(C#N)=C1C=CC=CN1/C(=C\c1ccccc1)C(=O)c1cccs1	0	0	0	0	0	0
COc1ccc(CCNC(=O)C(=O)Nc2nccs2)cc1OC	0	0	0	0	0	0
Cc1cc(C(=O)Oc2ccccc2C(=O)O)c(C)o1	127.0[activator]	0	0	120.0[activator]	0	0
O=C1Nc2ccc(Br)cc2C12NNc1ccccc1O2 (stereo unspecified)	0	0	0	79	0	0
O=C(NCc1ccccc1Cl)C1CCC(CNc2nc(=S)[nH]c3ccccc23)CC1 (stereo unspecified)	78	0	0	0	0	0
COc1cccc(Nc2ncc(C(=O)O)c3ccccc23)c1	0	0	0	0	0	0
CC[C@H](C)[C@H](NC(N)=O)C(=O)NCCc1ccc(OC)c(OC)c1	0	0	0	0	0	0
O=C1C(=O)c2ccc(-c3ccccc3)cc2-c2ccccc21	0	0	0	0	0	0
Nc1ccc2c(c1)C(=O)C(=O)c1ccccc1-2	0	0	0	70.0	0	0
COc1ccc(C(=O)Nc2cc(Cl)ccc2OC(=O)c2ccc(OC)cc2)cc1	0	0	0	0	0	0
CCN(CC)c1ccc2c(c1)oc(=O)c1c(Cl)cc(=O)oc12	0	0	78	0	0	0
COc1ccc(OCc2nc3c4cc(OC)c(OC)cc4nc(=S)n3[nH]2)cc1	77	0	0	0	0	0
COc1cc(N=c2oc3c(C)ncc(CO)c3cc2C(N)=O)cc(OC)c1OC	64	68	0	68	0	67
O=C(O)CCC(=O)Nc1ccc(C(=O)OC2CCCCC2)cc1	0	0	0	0	0	0
CCOC(=O)Cn1nnnc1C(C(C)C)N(Cc1cccs1)Cc1cc2cc(C)ccc2[nH]c1=O (stereo unspecified)	0	0	0	75	0	0
C=CCN1C(=O)/C(=C\c2ccc(Oc3nc(N4CCOCC4)nc(N4CCOCC4)n3)c(OC)c2)SC1=S	0	0	0	0	0	0
CC1(C)CC2CC(C)(CN2C(=O)c2cccs2)C1 (stereo unspecified)	157[activator]	0	0	133[activator]	0	0
COC(=O)CSc1nc2cc(Cl)ccc2c(=O)n1C1CCCC1	0	0	0	79.0	0	0
CCOC(=O)Cn1nnnc1C(CC)N(Cc1cccs1)Cc1cc2cc(C)ccc2[nH]c1=O (stereo unspecified)	0	0	0	0	0	0
N#Cc1c(Nc2ccccc2)c(/C=N/NCCO)c[nH]c1=O	0	0	0	0	0	0
SMILES	Rac1 wt modul	HRas wt GTP bind	Rac1 act GTP bind	Cdc42 wt	Rab7 wt GTP bind	Rab2 wt GTP
CC(C)CC(=O)Nc1cccc(NC(=O)CC(C)C)n1	0	0	0	0	0	0
O=C(NCCc1ccc(Cl)cc1)C1CCC(CNc2nc(=S)[nH]c3ccccc23)CC1 (stereo unspecified)	0	0	0	0	0	0
CC1(C)CC(=O)C2=C(C1)N(c1cccc(Cl)c1)C(=O)NC2(C(F)(F)F)C(F)(F)F	0	0	0	0	0	0
Cc1ccccc1-n1nnnc1SCC(=O)N(C)C1CCS(=O)(=O)C1 (stereo unspecified)	0	0	0	0	0	0
NC(=O)c1c(NC(=O)C2CCCO2)sc2c1CCCC2 (stereo unspecified)	0	0	0	0	0	0
Cc1noc(C)c1COc1ccc(C(=O)OCC(=O)NCc2ccccc2Cl)cc1	0	0	0	0	0	0
O=c1[nH]snc1N1CCOCC1	0	0	0	0	0	0
C=CCn1c(-c2csc(-c3ccc(Cl)cc3)n2)n[nH]c1=S	120[activator]	0	0	0	0	0
O=C(O)COC(=O)C1C(c2ccccc2)C(C(=O)O)C1c1ccccc1 (stereo unspecified)	0	0	0	0	0	0
Cc1cc(C)n2nc(SCCOc3ccc(F)cc3)nc2n1	68.0	73.0	0	68.0	0	74.0
CCOC(=O)c1c(NC(=O)/C=C/c2ccc3c(c2)OCO3)sc(C)c1C	0	0	0	0	0	0
CSc1nnc(C)c(/C=C/Nc2ccc(F)cc2)n1	0	0	0	0	0	0
O=C(CCN1CCCCC1)c1ccc2c(c1)OCCO2	0	0	0	0	0	0
CC(C)Sc1nc(-c2ccccc2)cc(=O)[nH]1	128[activator]	0	0	0	0	0
O=c1c2ccccc2nc2c3ccccc3c(NCc3ccccn3)nn12	65	76	0	75	0	74
Cc1nc(-c2cnn(-c3ccccc3)c2)c2cc(C)oc2n1	77	72	79	70	0	75
Cc1nc2nc(SCC(=O)O)nn2c(C)c1Cc1c(F)cccc1Cl	78	78	70	72	0	73
Cc1c(CCC(=O)O)c(=O)oc2cc3occ(-c4ccc(F)cc4)c3cc12	68.0	0	0	0	0	0
CCOc1ccc(C2C(C(=O)O)CCC(=O)N2C2CCCCC2)cc1 (stereo unspecified)	71	72	73	72	74	73
CCOC(=O)c1nc(NCc2cccnc2)c2ccccc2n1	0	0	0	0	0	0
Cc1nc2nc(SCC(=O)NCCN3CCOCC3)nn2c(C)c1Cc1ccccc1	0	0	0	0	0	0
O=C(O)COc1ccccc1/C=N/NC(=O)c1cc(-c2ccc(F)cc2)nc2ccccc12	78.0	0	0	0	0	0
S=C(NC1CCCCC1)N1CCN(Cc2ccccc2Cl)CC1	0	0	0	0	0	0
O=S(=O)(CC(CN1CCOCC1)N1CCOCC1)c1ccccc1 (stereo unspecified)	56	58	53	60	23	55
COc1cc(/C=C2/SC(N)=NC2=O)ccc1Oc1ccc([N+](=O)[O-])cc1[N+](=O)[O-]	0	0	0	0	0	0

Assay outcomes from PubChem.
